These results are taken from the supplement of paper PMC4709259.

Structures can show the parent of a compound that is named as a salt. ± gives the standard deviation.

Test [1] concerns Jurkat. Description: mean cell size (FSC-A) relative to DMSO control (fraction of control); higher = larger cells. The settings on record: 48 h. Summed up: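 Jurkat cells at 600 cells/µl were incubated for 1 h and then treated for 48h with the Enzo Screen-Well FDA Approved Drug Library v2.0 at 25µM, with DMSO at 0.9% (v/v) final. Compounds that reduced counts below 20% of controls were retested in 10-fold dilutions down to 25nM. Cell count and mean cell size, taken as forward scatter area, were measured by flow cytometry relative to solvent-only controls. Each plate carried 6-12 controls, and values are means of 3 biological replicates.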

For test [2], the system named is Jurkat. Put plainly: cell count relative to DMSO control (fraction of control); higher = more cells (less growth inhibition). As to conditions: 48 h.

`O=C(CCCN1CCC(O)(c2ccc(Cl)cc2)CC1)c1ccc(F)cc1` [Haloperidol] (concentration: 25 µM) showed a mean cell size with Jurkat [1] of 1.04 ± 0.057. This compound also registered a cell count in the test on Jurkat [2] of 0.609 ± 0.16.

Take `CN(C)CCC[C@@]1(c2ccc(F)cc2)OCc2cc(C#N)ccc21` [Escitalopram] (concentration: 25 µM): the mean cell size in the test on Jurkat [1] stood at 1.06 ± 0.039. The compound also displayed a cell count with Jurkat [2] of 0.382 ± 0.085.

`CS(=O)(=O)OCCCCOS(C)(=O)=O` [Busulfan] (concentration: 25 µM): in the test on Jurkat [1], the mean cell size is 1.03 ± 0.016. Also, in the test on Jurkat [2], the cell count turned out to be 0.343 ± 0.046.

On to `COc1c(N2CCNC(C)C2)c(F)cc2c(=O)c(C(=O)O)cn(C3CC3)c12` (stereo unspecified) [Gatifloxacin] (concentration: 25 µM), for which the mean cell size in the test on Jurkat [1] was found to be 0.956 ± 0.024. In addition, the cell count in the test with Jurkat [2] came out at 0.661 ± 0.17.

In turn, `CC[C@]1(O)C[C@H]2CN(CCc3c([nH]c4ccccc34)[C@@](C(=O)OC)(c3cc4c(cc3OC)N(C=O)[C@H]3[C@@](O)(C(=O)OC)[C@H](OC(C)=O)[C@]5(CC)C=CCN6CC[C@]43[C@@H]65)C2)C1` [Vincristine Sulfate] (concentration: 25 nM) returned a mean cell size in the test on Jurkat [1] of 0.985 ± 0.011. Besides, the cell count with Jurkat [2] turned out to be 0.083 ± 0.066.

Compound `CCCCCN(C)CCC(O)(P(=O)(O)O)P(=O)(O)O` [Ibandronate·Na Monohydrate] (concentration: 25 µM) showed a mean cell size in the test with Jurkat [1] of 0.941 ± 0.063. The compound also gave a cell count in the test on Jurkat [2] of 0.298 ± 0.14.

Regarding `CCCCN1C[C@H](O)[C@@H](O)[C@H](O)[C@H]1CO` [Miglustat (N-Butyldeoxynojirimycin·HCl)] (concentration: 25 µM), in the test with Jurkat [1], the mean cell size was determined as 0.9757 ± 0.0093. The cell count in the test on Jurkat [2] was found to be 0.81 ± 0.045.

For `COc1cc(C(C)=O)ccc1OCCCN1CCC(c2noc3cc(F)ccc23)CC1` [Iloperidone] (concentration: 25 µM), in the test with Jurkat [1], the mean cell size stood at 0.954 ± 0.031. In the test on Jurkat [2], this compound registered a cell count of 0.734 ± 0.088.
